Test results reported in PubChem BioAssay AID1159580 (chemical genetic matrix, 2015).
Values joined by “and” are separate entries in the source; they are usually repeats but may differ in a detail not shown here. Identical values can stand only once. In all, about 5,500 compounds went through this assay and about 2,000 (36%) were called active. About 18% were inconclusive and are not listed. No stated cut-off is given here; in the data, active means normalized growth mostly below about 0.91 (no sharp cut-off); inconclusive means no clear call, values can overlap the other calls; inactive means mostly above about 0.92. The list shows a part of the results.

Experiment: chemical genetic growth profiling, strain panel (AID 1159580);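 further: tested at 20 µM; growth read once vehicle control cultures reached saturation at 30 °C; 1 = growth at the plate median or of vehicle wells; lower values mean less growth of the strain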
Details: S. cerevisiae deletion strains, growth OD

Measured: normalized growth

Cc1ccccc1C(OCCN(C)C)c1ccccc1 (centres undefined)
inactive: locus YAL021C, strain ccr4, active compounds read low 0.977 | locus YAL026C, strain drs2, active compounds read low 1 | locus YAL030W, strain snc1, active compounds read low 1 | locus YAL040C, strain CLN3, active compounds read low 0.992 | locus YBL061C, strain skt5, active compounds read low 1 | locus YBR009C, strain hhf1, active compounds read low 0.996 | locus YBR021W, strain FUR4, active compounds read low 0.913 | locus YBR023C, strain chs3, active compounds read low 1.01 | locus YBR171W, strain sec66, active compounds read low 1.01 | locus YBR229C, strain ROT2, active compounds read low 1 | locus YBR231C, strain swc5, active compounds read low 1 | locus YBR279W, strain paf1, active compounds read low 0.993 | locus YCL011C, strain gbp2, active compounds read low 1.01 | locus YCL016C, strain dcc1, active compounds read low 1.01 | locus YCL029C, strain bik1, active compounds read low 1.01 | locus YCL061C, strain MRC1 (second series), active compounds read low 0.987 | locus YCL061C, strain MRC1, active compounds read low 1.01 | locus YCL069W, strain vba3, active compounds read low 1.01 | locus YCR088W, strain abp1, active compounds read low 1 | locus YDL005C, strain med2, active compounds read low 0.986 | locus YDL035C, strain GPR1, active compounds read low 1.01 | locus YDL040C, strain nat1, active compounds read low 1.01 | locus YDL074C, strain BRE1, active compounds read low 0.959 | locus YDL101C, strain DUN1, active compounds read low 1 | locus YDL134C, strain PPH21, active compounds read low 1.01 | locus YDL185W, strain tfp1, active compounds read low 1.02 | locus YDL192W, strain arf1, active compounds read low 1.01 | locus YDR001C, strain nth1, active compounds read low 1.01 | locus YDR069C, strain doa4, active compounds read low 0.994 | locus YDR101C, strain arx1, active compounds read low 1.01 | locus YDR137W, strain rgp1, active compounds read low 1.07 | locus YDR150W, strain NUM1, active compounds read low 0.994 | locus YDR159W, strain sac3, active compounds read low 1.01 | locus YDR162C, strain NBP2, active compounds read low 0.993 | locus YDR195W, strain ref2 0.996 | locus YDR297W, strain sur2, active compounds read low 1.01 | locus YDR318W, strain mcm21, active compounds read low 1.02 | locus YDR334W, strain swr1, active compounds read low 1.01 | locus YDR335W, strain msn5, active compounds read low 1 | locus YDR363W, strain ESC2, active compounds read low 0.998 | locus YDR388W, active compounds read low 1.01 | locus YDR392W, strain spt3, active compounds read low 0.966 | locus YDR502C, strain sam2, active compounds read low 1.01 | locus YEL003W, strain gim4, active compounds read low 0.981 | locus YEL037C, strain rad23, active compounds read low 0.999 | locus YEL061C, strain CIN8 (second series), active compounds read low 1.01 | locus YEL061C, strain CIN8, active compounds read low 1 | locus YER002W, strain NOP16, active compounds read low 1.01 | locus YER015W, strain faa2, active compounds read low 1 | locus YER016W, strain bim1, active compounds read low 0.998 | locus YER110C, active compounds read low 1.01 | locus YER111C, strain swi4, active compounds read low 1 | locus YER155C, strain BEM2 (second series), active compounds read low 1.01 | locus YER155C, strain BEM2, active compounds read low 1.01 | locus YER167W, strain BCK2, active compounds read low 1 | locus YFR010W, strain ubp6, active compounds read low 1 | locus YGL078C, strain dbp3, active compounds read low 1 | locus YGL086W, strain mad1, active compounds read low 0.994 | locus YGL167C, strain pmr1, active compounds read low 1.01 | locus YGL173C, strain kem1, active compounds read low 0.994 | locus YGL227W, strain vid30, active compounds read low 1.02 | locus YGL240W, strain doc1, active compounds read low 0.994 | locus YGL248W, strain PDE1, active compounds read low 1 | locus YGL253W, strain hxk2, active compounds read low 1.01 | locus YGR078C, strain PAC10, active compounds read low 1 | locus YGR135W, strain pre9, active compounds read low 1 | locus YGR252W, strain gcn5, active compounds read low 0.902 | locus YHR013C, strain ard1, active compounds read low 0.986 | locus YHR027C, strain rpn1, active compounds read low 0.997 | locus YHR030C, strain SLT2, active compounds read low 1 and 0.992 | locus YHR079C, strain IRE1 (second series), active compounds read low 1.02 | locus YHR079C, strain IRE1, active compounds read low 0.973 | locus YHR094C, strain hxt1, active compounds read low 1 | locus YHR129C, strain ARP1, active compounds read low 1.01 | locus YHR142W, strain chs7, active compounds read low 1.01 | locus YHR200W, strain rpn10, active compounds read low 1.01 | locus YIL066C, strain RNR3, active compounds read low 1.01 | locus YIL073C, strain SPO22, active compounds read low 1.05 | locus YIL125W, strain kgd1, active compounds read low 0.994 | locus YIR030C, strain dcg1, active compounds read low 1.02 | locus YJL092W, strain hpr5, active compounds read low 1.01 | locus YJL095W, strain BCK1 (second series), active compounds read low 1.01 | locus YJL095W, strain BCK1, active compounds read low 0.983 and 0.99 | locus YJL115W, strain asf1, active compounds read low 0.992 | locus YJL129C, strain trk1, active compounds read low 0.986 | locus YJL134W, strain LCB3, active compounds read low 1 | locus YJL154C, strain vps35, active compounds read low 1 | locus YJL164C, strain tpk1, active compounds read low 0.991 | locus YJL166W, strain qcr8, active compounds read low 1.01 | locus YJL168C, strain set2, active compounds read low 1.01 | locus YJL187C, strain SWE1 (second series), active compounds read low 1 | locus YJL187C, strain SWE1, active compounds read low 1.01 | locus YJR043C, strain POL32, active compounds read low 0.995 | locus YJR066W, strain TOR1, active compounds read low 0.952
